# Source: PubChem (several laboratories)
# The sample as a whole holds a higher share of hits than the screen did.
# PKA inh: blocks human protein kinase A activity; P17612; PKA Kemptide phosphorylation, Kinase-Glo ATP luminescence; inhibition, % at 6 µM; 0.1% of 65,000 active;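 active = inhibition above the screen-wide mean inhibition plus 3 SD, cut at about 21% in these data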
# hDAT+cocaine: changed human dopamine transporter uptake under cocaine IC80; LLC-PK1 hDAT cells, [14C]-dopamine uptake with cocaine IC80; actives deviate in either direction; B-score at 10 µM; 1.3% of 110,000 active;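 active = Z score or B-score, a plate-position-corrected score, falls beyond the plate's 99.7% confidence bounds, in either direction; inactive = both scores lie inside the 99.7% bounds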;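 note: scored against the spread of the other compound wells on the same plate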
# JNK3 blocker: JNK3 (human) kinase inhibition; P53779; purified JNK3 kinase activity, HTS; inhibition, % at 8 µM; 0.61% of 60,000 active; AID 746; in the data active = inhibition above about 17%;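 note: 0% = DMSO and 100% = reference inhibitor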
# D1 allo mod: allosteric modulators of human D1 dopamine receptor; 5.9% of 58,000 active; P21728; B-score at 10 µM; HEK293 D1, CRE-luciferase, dopamine EC30 potentiation; actives deviate in either direction;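 active = luminescence count or its row- and column-corrected plate score outside the 99.7% band of the plate's sample wells, on either side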
# ROCK2 inh: inhibitors of human Rho kinase 2 | O75116 | purified ROCK2, Kinase-Glo ATP depletion luminescence | inhibition, % at 6 µM | 0.35% of 60,000 active | AID 604;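 active = inhibition above the screen-wide mean inhibition plus 3 SD, cut at about 18% in these data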;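 note: plate controls were DMSO wells for no effect and Y-27632 control wells after no-enzyme background subtraction for full effect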
# Target sequence (O75116 whole entry, looked up): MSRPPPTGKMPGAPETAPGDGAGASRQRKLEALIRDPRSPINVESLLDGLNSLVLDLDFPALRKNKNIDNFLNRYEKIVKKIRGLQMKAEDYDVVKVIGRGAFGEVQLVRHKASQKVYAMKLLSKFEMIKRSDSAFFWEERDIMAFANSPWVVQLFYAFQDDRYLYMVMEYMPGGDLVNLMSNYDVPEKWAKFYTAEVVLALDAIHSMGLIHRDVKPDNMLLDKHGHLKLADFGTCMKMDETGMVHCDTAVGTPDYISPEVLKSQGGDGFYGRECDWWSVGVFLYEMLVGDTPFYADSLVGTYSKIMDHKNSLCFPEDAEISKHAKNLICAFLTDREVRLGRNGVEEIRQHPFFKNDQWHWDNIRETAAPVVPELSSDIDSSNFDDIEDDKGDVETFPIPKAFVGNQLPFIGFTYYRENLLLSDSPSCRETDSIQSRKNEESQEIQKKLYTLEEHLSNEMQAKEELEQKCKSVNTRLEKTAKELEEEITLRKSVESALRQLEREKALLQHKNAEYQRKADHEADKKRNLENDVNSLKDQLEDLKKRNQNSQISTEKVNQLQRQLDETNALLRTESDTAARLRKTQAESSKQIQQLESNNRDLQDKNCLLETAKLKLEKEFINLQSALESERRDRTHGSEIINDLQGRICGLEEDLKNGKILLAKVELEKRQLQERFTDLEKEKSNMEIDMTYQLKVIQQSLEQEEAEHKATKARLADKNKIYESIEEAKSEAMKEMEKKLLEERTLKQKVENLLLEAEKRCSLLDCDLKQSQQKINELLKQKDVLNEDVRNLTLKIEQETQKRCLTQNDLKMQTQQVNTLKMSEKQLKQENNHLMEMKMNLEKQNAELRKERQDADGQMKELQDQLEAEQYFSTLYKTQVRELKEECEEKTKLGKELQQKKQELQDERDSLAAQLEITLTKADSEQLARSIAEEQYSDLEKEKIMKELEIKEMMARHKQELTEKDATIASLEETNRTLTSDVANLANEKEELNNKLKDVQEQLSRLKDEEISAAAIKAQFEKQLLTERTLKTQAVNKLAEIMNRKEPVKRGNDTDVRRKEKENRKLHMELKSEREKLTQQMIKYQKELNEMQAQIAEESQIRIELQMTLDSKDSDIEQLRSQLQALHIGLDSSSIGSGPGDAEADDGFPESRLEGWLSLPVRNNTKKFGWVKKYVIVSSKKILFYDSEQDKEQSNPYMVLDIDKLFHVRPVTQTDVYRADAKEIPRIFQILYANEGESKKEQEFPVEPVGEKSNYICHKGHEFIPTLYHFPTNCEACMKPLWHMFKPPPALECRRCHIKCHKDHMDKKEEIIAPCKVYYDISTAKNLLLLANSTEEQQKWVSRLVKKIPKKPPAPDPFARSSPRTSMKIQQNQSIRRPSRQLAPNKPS
# D1 PAM confirm: D1 receptor (human) allosteric modulation, confirmed | luminescence at 10 µM | HEK293 D1 CRE-luciferase, dopamine EC30 potentiation; active compounds read high | AID 642 | shares compounds with D1 allo mod | 88% of 2,200 active;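 active = luminescence in either of two replicates above the same-plate mean plus 3 SD of the low-dose dopamine control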
# D1 ag no DA: secondary test of D1 modulators: activity without dopamine; shares compounds with D1 allo mod; HEK293 D1 CRE-luciferase, luminescence, no dopamine; active compounds read high; luminescence at 10 µM; 0.8% of 1,900 active; AID 646; in the data active = luminescence above about 3900
# Isoprot counter: isoproterenol response counter-screen activity for D1 modulators | shares compounds with D1 allo mod | HEK293 D1 CRE-luciferase, isoproterenol EC30 counter-screen | calls only at 10 µM | 63% of 2,200 active | AID 647;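 active = luminescence in either replicate above plate mean of wells with a partly effective reference agonist dose plus 3 SD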;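 note: isoproterenol raises cAMP through native beta-adrenoceptor Gs so signal bypasses D1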
# Active calls of the source: *; i = inactive; / = not tested or not shown; + = active, no number.
SMILES,PKA inh,hDAT+cocaine,JNK3 blocker,D1 allo mod,ROCK2 inh,D1 PAM confirm,D1 ag no DA,Isoprot counter
N#Cc1c(-c2cccs2)cc(-c2ccccn2)nc1N,-3,0.11,7,5.6*,-2,10756*,1560,+
Cc1ccc(Cn2ncc3c(N4CCCC4)ncnc32)cc1,7,1.1,-2,2.7*,6,10768*,1564,+
O=C(Cc1cccs1)Nc1ccccc1NC(=O)Cc1cccs1,-8,-0.21,-3,4.9*,-4,5744,1712,i
O=C(Nc1ccc(Cl)c(C(F)(F)F)c1)C1CCCN(S(=O)(=O)c2cnc[nH]2)C1 (configuration not stated),4,2.4,5,-1.2,2,/,/,/
CCC1(C)Cc2c(C#N)c(N)sc(=S)c2CO1 (configuration not stated),1,0.86,-5,20*,-3,18368*,1660,+
COc1ccc(CCNC(=O)c2cnc3n(c2=O)CCS3)cc1OC,6,1,-3,4.7*,6,9460*,1716,+
C=C1CCN([C@H](C(=O)NCc2ccco2)C(C)C)S(=O)(=O)c2ccccc21,/,0.96,/,/,/,/,/,/
C/C(CCc1oc2ccccc2c1-c1ccc(C)o1)=N/O,5,0.17,8,7.2*,5,9460*,1544,i
COc1cc2c(cc1OC)/C(=C/C(=O)N1CCOCC1)NC(C)(C)C2,1,0.16,-4,10*,2,18680*,1652,+
C=CCn1c(=S)[nH]c2nc3c(cc2c1=O)CCCC3,4,15*,6,6*,9,13488*,1592,i
CCN1C(=O)c2ccccc2S(=O)c2ccc(C(=O)NCCCN3CCCC3=O)cc21 (configuration not stated),4,-0.031,3,/,-7,/,/,/
CC(=O)OC1CC(C)N(C(=O)c2ccccc2)c2ccc(C)cc21 (configuration not stated),9,0.12,-4,11*,-1,11832*,1612,+
CCN1CCCC1CNC(=O)C(=O)Nc1ccccc1OC (configuration not stated),/,-0.077,/,/,/,/,/,/
COc1ccc(CC(=O)N2CCN=C2SC)cc1,3,-0.28,8,11*,0,15276*,1524,+
CCc1nnc2n1N=C(c1ccc(-c3ccc(Cl)cc3Cl)o1)CS2,-4,/,2,1,0,/,/,/
COc1cc(SC)ccc1C(=O)Nc1ccccc1,/,0.45,/,/,/,/,/,/
CN1CCN(c2nc(-c3ccccc3)c3cc(Cl)ccc3n2)CC1,4,0.88,-5,5*,6,11380*,1508,i
COc1cc2c(cc1OC)CN(S(=O)(=O)c1ccc3c(c1)OCCO3)CC2,-5,0.21,-1,5.3*,-4,15328*,1404,+
O=C(CN1CCN(Cc2ccc(Cl)cc2)C1=O)NCCN1CCCC1,6,/,-4,-0.24,1,/,/,/
CC1(C(=O)NCc2ccccn2)C=CCN1C(=O)c1ccccc1 (configuration not stated),/,-0.7,/,/,/,/,/,/
COc1ccc(-c2nnn(CC(=O)NCc3ccccc3)n2)cc1OC,/,-0.33,/,/,/,/,/,/
CSCC[C@H](NC(=O)Nc1ccc(C)cc1C)C(=O)O,8,-0.53,5,-0.72,4,/,/,/
O=C(CCSc1ccc(Cl)c(Cl)c1)NC12CC3CC(CC(C3)C1)C2,/,-1.3,/,/,/,/,/,/
O=C(COC(=O)CCS(=O)(=O)c1ccc(Cl)cc1)NC1CCCCC1,/,-0.17,/,/,/,/,/,/
N#Cc1c(-c2cccs2)cc(-c2cccnc2)nc1N,-4,-0.062,10,18*,-2,16780*,1536,+
SMILES,PKA inh,hDAT+cocaine,JNK3 blocker,D1 allo mod,ROCK2 inh,D1 PAM confirm,D1 ag no DA,Isoprot counter
COc1cccc(OCC(=O)Nc2c(C(=O)Nc3ccc(OC)cc3OC)oc3ccccc23)c1,-2,/,1,-1.7,1,/,/,/
COC(=O)CSc1nc2sc3c(c2c(=O)n1C1CCCCC1)CCN(C)C3,5,/,3,15*,3,21932*,1592,+
Cc1cc(C)c2c(n1)sc1c(N3CCN(CCO)CC3)ncnc12,3,1,10,7.2*,6,11076*,1676,+
COc1cccc(OC)c1OCC(O)CN1CCN(c2ccccc2)CC1 (configuration not stated),2,-0.61,5,-2.9,1,/,/,/
CC(=O)OCC[N+](C)(C)C,-6,-0.29,0,6.2*,-8,6608*,1464,+
C=CCn1c(Cc2cccs2)nnc1SC/C=C/c1ccccc1,/,1.2,/,/,/,/,/,/
Clc1ccccc1Cn1nnc2c(N3CCCC3)ncnc21,4,0.64,0,3.8*,5,13096*,1612,i
COc1ccc(-c2nc(C#N)c(NC(C)c3ccccc3)o2)cc1OC (configuration not stated),-1,/,-2,6.8*,5,12956*,/,i
O=C(NC1=NCCS1)c1ccncc1,2,-0.49,-3,1.3,7,/,/,/
N#CCSc1nc2c(cc1C#N)CCCCCC2,4,-0.94,15,7.9*,10,11156*,1660,+
CSc1cc(/C=N/O)c(SC)s1,3,-0.44,5,6.9*,6,12744*,1664,i
COC(=O)Cn1nc(-c2ccccc2)c2ccccc21,5,-0.33,4,2.5*,4,5172,1632,i
O=c1c(-c2ccc(O)cc2)coc2cc(OC3OC(CO)C(O)C(O)C3O)ccc12 (configuration not stated),/,-0.92,/,/,/,/,/,/
Cc1cc(C(=O)NCCCN2CCN(c3cc(Cl)ccc3C)CC2)n(-c2ccccc2)n1,/,-0.3,/,/,/,/,/,/
CC(Oc1ccc(Cl)cc1Cl)C(=O)NCc1ccncc1 (configuration not stated),4,-0.37,/,6.7*,/,14184*,1620,+
CC(C)(C)Nc1nc(SCc2ccccc2)nc(N2CCOCC2)n1,7,-0.56,2,0.0031,5,/,/,/
[O-][N+]1=c2ccc(Nc3ccccc3)cc2=NC12CCCCC2,10,-0.43,6,-0.44,2,/,/,/
CCCc1[nH]nc2c1C(c1ccc(O)cc1OCC)C(C#N)=C(N)O2 (configuration not stated),1,0.0026,-4,0.063,-4,/,/,/
O=C(NCCCN1CCCCC1)c1ccc2c(=O)n(CCc3ccccc3)c(=O)[nH]c2c1,2,/,/,-3.7,/,/,/,/
COc1ccc(OC)c(N/C=C2/CCCCC2=O)c1,0,0.82,-5,1.9,2,/,/,/
CCCn1c2ccccc2c2nnc(SCC(=O)OC)nc21,2,0.066,4,3,3,/,/,/
COc1ccc(CNC(=O)/C=C/c2cc([N+](=O)[O-])ccc2OC(F)F)cc1OC,/,0.087,/,/,/,/,/,/
COc1ccc(C(=O)c2ccccc2Cl)cc1,/,0.54,/,/,/,/,/,/
CCCC(=O)OCC(=O)Nc1cc(C(C)(C)C)nn1-c1ccccc1,-2,-1.2,-7,4.7*,-4,6968*,/,i
